Data published in PubChem BioAssay (NCI).
The panel holds about 83,000 compounds, 20% with a hit somewhere; the sample as a whole holds those more often.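 Plates (96-well) were seeded with cells, treated with compound at one concentration, and incubated for 48 hours before percent growth was determined.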 A number with no mark means an inactive call. Activity calls are given as the source filed them. How the source made its calls: active means growth percent below 10; inactive means the rest.

What was measured:
Experiment in all cases: NCI-60 one-dose screen, 48 h (100 = growth as untreated, 0 = no growth, -100 = all killed)
Conditions in all cases: 10 µM unless noted
[1] = test system: NCI-H23 lung
[2] = test system: NCI-H226 lung
[3] = test system: NCI-H322M lung
[4] = test system: HOP-62 NSCLC
[5] = test system: NCI-H460 lung
[6] = test system: HOP-92 NSCLC
[7] = test system: NCI-H522 lung
[8] = test system: A549/ATCC NSCLC
[9] = test system: 786-0 renal
[10] = test system: COLO 205 colon

SMILES	growth [1]	growth [2]	growth [3]	growth [4]	growth [5]	growth [6]	growth [7]	growth [8]	growth [9]	growth [10]
O=C(CN1CCN(c2ccccc2)CC1)N1CCN(c2nnc(-c3ccc(Cl)cc3)c(-c3ccc(Cl)cc3)n2)CC1	82.3%	68%	89.9%	66%	47.9%	71.3%	59.7%	54.8%	40.1%	51%
COc1cc2c(cc1OCCCOc1cc3c(cc1OC)C(=O)N1CCC[C@H]1C=N3)C=CC(C)(C)O2	107%	82.7%	133%	101%	108%	66.3%	83.7%	99.3%	102%	103%
Cc1cc(C#Cc2ccccc2)ccc1-n1c(/C=C/c2ccc(F)cc2)nc2ccccc2c1=O	71.5%	84.7%	87.5%	122%	63.6%	39.2%	64.1%	68.5%	80.4%	53.3%
Oc1c(C(c2ccc(F)cc2)N2CCCCC2)ccc2cncnc12 (stereo not given)	16.1%	-0.0481% (active)	19.4%	11.6%	4.38% (active)	-14.4% (active)	4.34% (active)	5.08% (active)	23.1%	-30.1% (active)
CCc1ccc2c(c1)N(CCO)C1=C(C(=O)OC1)C2c1cccc(Cl)c1 (stereo not given)	38.8%	32.4%	39.4%	31.7%	10.8%	93.4%	-22% (active)	26.6%	32.8%	2.49% (active)
COc1c(C(=O)/C=C/c2ccc(C)o2)c(O)cc2occc12	79.5%	75.3%	97.2%	59.2%	70.1%	68%	41.8%	58.8%	99.1%	104%
COc1ccc(/C=c2\c(=O)n(-c3ccccc3)c3nn4c(n23)=NNC42CCCCC2)cc1	92.7%	75.8%	96.3%	87.7%	101%	94.1%	90.3%	104%	106%	105%
Nc1nc(N)c2c(n1)NC(c1sc(Cl)nc1Cl)CC(c1ccccc1)=N2 (stereo not given)	76.4%	73.6%	101%	41.9%	26.8%	48.7%	9.11% (active)	43.1%	62%	46.7%
CCN(CC)CCCNc1cccc2c(C)cc(OC)nc12	90.5%	91%	93.6%	98.8%	100%	58.4%	87.5%	94.8%	94.6%	87.4%
CN(C)CCOc1nc2c3cccnc3cc(-c3cccc(Cl)c3)c2c2ncccc12	31.2%	40.5%	44.9%	44.4%	-49.8% (active)	42.7%	34.1%	22%	21.8%	-65.4% (active)
COc1cc(NCCCCC(C)N)c2nccc(C)c2c1 (stereo not given)	89.3%	93.2%	79.8%	78.3%	95.3%	46.5%	90.7%	101%	83.7%	37%
Cc1ccccc1CNc1ncnc2[nH]ncc12	109%	91.9%	114%	99.3%	104%	64.3%	47.7%	91%	97.3%	92.2%
CCCCNCCC(O)c1cc2ccc(C(F)(F)F)cc2c2cc(C(F)(F)F)ccc12 (stereo not given)	-75.3% (active)	-70.7% (active)	-37.6% (active)	-91.3% (active)	-74.5% (active)	-80.6% (active)	-83% (active)	-87.5% (active)	-85.3% (active)	-88.6% (active)
Cn1c(=O)c2c3c(oc2c2ccccc21)C(=O)c1ccccc1C3=O	78.3%	73.2%	96.2%	81.8%	78.5%	101%	50.6%	81.7%	107%	74.5%
C/C(=N\NC(=S)Nc1ccccc1)c1ccccn1	59.8%	21.3%	20.9%	41.4%	17.3%	37.1%	12.6%	45.7%	32.6%	25.6%
CCN(CC)C(Cl)=Nc1ccc(Cl)cc1	104%	96.2%	103%	99.8%	106%	108%	91.1%	97.3%	99.8%	103%
NCCCOc1cc2ccccc2cc1C(=O)NCCCOc1cc2ccccc2cc1C(=O)Nc1ccc(Cl)cc1O	-67.6% (active)	-85.8% (active)	-51.9% (active)	-100% (active)	-72.3% (active)	-75.9% (active)	-65.1% (active)	-75.2% (active)	-82.4% (active)	-54.1% (active)
C#CC[C@@H]1C[C@]2(C)[C@H]3CC[C@@H]4[C@H]5C(C(=C)C)CC[C@]5(C(=O)NCCCCN)CC[C@@]4(C)[C@]3(C)CC[C@H]2C(C)(C)[C@H]1OC(C)=O (stereo not given in full)	11.7%	96.1%	60.4%	105%	-56.5% (active)	42.2%	-64.4% (active)	-54.1% (active)	-87.5% (active)	-71.6% (active)
CC(C)(C)CC(C)(C)NCc1cc(C(C)(C)C)cc(CNC(C)(C)CC(C)(C)C)c1O	38.7%	72.7%	83.3%	69.4%	50.8%	-1.38% (active)	8.73% (active)	67.6%	71.1%	0.858% (active)
CC(=O)[C@H]1CC[C@H]2[C@@H]3CC[C@H]4CC=CC[C@]4(C)[C@H]3CC[C@]12C	96.8%	92.9%	95.2%	109%	104%	101%	40%	84%	91.7%	106%
N#Cc1nc(-c2cccc(Br)c2)cc(-c2ccc(Nc3nc(N4CCCCC4)nc(N4CCCCC4)n3)cc2)c1N	13%	-73.7% (active)	63.1%	18.5%	-21.8% (active)	-69.4% (active)	-64.6% (active)	21.9%	6.82% (active)	-57.7% (active)
Cc1ccc2nc(CN(CCN(Cc3nc4ccc(C)cc4[nH]3)Cc3nc4ccc(C)cc4[nH]3)Cc3nc4ccc(C)cc4[nH]3)[nH]c2c1	-57.3% (active)	-97.1% (active)	-95.7% (active)	-93.3% (active)	-94.8% (active)	-80.7% (active)	-86.4% (active)	-89.1% (active)	-97.3% (active)	-93.4% (active)
C=CCN(CCOC(=O)c1ccc([N+](=O)[O-])cc1)CCOC(=O)c1ccc([N+](=O)[O-])cc1	106%	94.9%	91.1%	91.9%	115%	87.1%	95.3%	102%	103%	112%
CC1=C(C(=O)Nc2ccc(F)cc2)C(c2ccccc2)C2=C(CC(C)(C)CC2=O)N1 (stereo not given)	72.2%	84.9%	95.9%	96.1%	73%	-3.3% (active)	53.4%	76.7%	84.6%	99.2%
COc1ccc(-c2nc3ccc(Cc4ccc5nc(-c6ccc(OC)cc6)[nH]c5c4)cc3[nH]2)cc1	-17.9% (active)	90.6%	97.7%	49.1%	69.1%	77.9%	-13.4% (active)	48.5%	89.5%	5.61% (active)
CN1CCN(Cc2ccc(NC(=O)c3ccc(C#N)c(C#Cc4cnc(N)c5ncccc45)c3)cc2C(F)(F)F)CC1	96.8%	59.4%	96.7%	87.2%	21.7%	81.9%	98.4%	90.6%	-80.3% (active)	77.7%
COc1cc2c(cc1OC)C(=O)C(Br)CC2 (stereo not given)	45.8%	90.8%	102%	51%	75%	20.2%	-17.3% (active)	80.1%	63.8%	24.6%
